Data published in the supplement of paper PMC12645437, “Orthogonal IMiD-Degron Pairs Induce Selective Protein Degradation in Cells” (ACS Chemical Biology, 2025).
The full ranking holds about 8,300 sequences; the median of “log2 fold change of degron read counts, EGFP-low vs EGFP+ sorted cells (limma voom), compound-induced degradation” is about -1.1, and the highest 2% start at about 3.2. For the sample, the highest values were picked, then their nearest neighbours and some sequences at random.

Target: T1, CRBN, Q96SW2
T1 chain: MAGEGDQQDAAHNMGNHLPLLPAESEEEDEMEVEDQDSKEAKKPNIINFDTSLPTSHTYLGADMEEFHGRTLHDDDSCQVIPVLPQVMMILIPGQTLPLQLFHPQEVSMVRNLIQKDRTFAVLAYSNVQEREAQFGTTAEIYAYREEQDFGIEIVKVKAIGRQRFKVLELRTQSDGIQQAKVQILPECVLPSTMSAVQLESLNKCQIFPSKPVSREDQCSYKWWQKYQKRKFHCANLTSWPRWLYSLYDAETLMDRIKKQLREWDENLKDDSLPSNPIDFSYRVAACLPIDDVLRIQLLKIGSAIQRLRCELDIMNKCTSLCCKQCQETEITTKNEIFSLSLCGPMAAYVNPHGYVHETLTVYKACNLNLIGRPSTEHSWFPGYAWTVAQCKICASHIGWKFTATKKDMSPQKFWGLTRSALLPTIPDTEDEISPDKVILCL
Assay: log2 fold change of degron read counts, EGFP-low vs EGFP+ sorted cells (limma voom), compound-induced degradation; higher = more compound-induced degradation of the degron-EGFP fusion; degrons are variants of IKZF1/3 zinc finger 2; compound dose not given here
Details: Jurkat, 18 h

[1] = compound: compound 19 (5-tert-butyl-thalidomide)
[2] = compound: compound 22 (5-morpholino-thalidomide)
[3] = compound: compound 33 (diphenyl IMiD analogue)
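Further: pooled lentiviral library of zinc finger degron-EGFP fusions in mCherry-positive Jurkat cells, FACS-sorted after compound exposure, with degron abundance counted by next-generation sequencing.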

| Sequence | log2 fold change of degron read counts [1] | log2 fold change of degron read counts [2] | log2 fold change of degron read counts [3] | log2 fold change of degron read counts (compound: thalidomide) |
| --- | --- | --- | --- | --- |
| LACEICGFFCTQKGNLLRHIKL [46L_47A_49E_50I_52G_53F_54F_55C_67L_, Q9UKT9] | 1.23 | 0.591 | 0.235 | 0.329 |
| FKCEICGHCFTQKGNLLRHIKL [46F_47K_49E_50I_52G_53H_54C_55F_67L_, Q9UKT9] | -2.38 | -3.82 | -3.48 | -2.98 |
| FQCEICGHGFTQKGNLLRHIKL [46F_47Q_49E_50I_52G_53H_54G_55F_67L_, Q9UKT9] | -3.85 | -4.27 | -2.95 | -2.21 |
| LFCNQCGFYCTQKGNLLRHIKL [46L_47F_49N_50Q_52G_53F_54Y_55C_67L_, Q9UKT9] | -0.734 | -0.67 | -0.837 | -0.422 |
| FQCPICGALFTQKGNLLRHIKL [46F_47Q_49P_50I_52G_53A_54L_55F_67L_, Q9UKT9] | -1.04 | 1.75 | 1.86 | 3.37 |
| FNCPICGARFTQKGNLLRHIKL [46F_47N_49P_50I_52G_53A_54R_55F_67L_, Q9UKT9] | 2.1 | 1.39 | -0.35 | 0.971 |
| FSCPICGARFTQKGNLLRHIKL [46F_47S_49P_50I_52G_53A_54R_55F_67L_, Q9UKT9] | 2.63 | 2.4 | 0.555 | 1.65 |
| FLCPICGARFTQKGNLLRHIKL [46F_47L_49P_50I_52G_53A_54R_55F_67L_, Q9UKT9] | 0.407 | -0.333 | 0.469 | 1.92 |
| FECPICGARFTQKGNLLRHIKL [46F_47E_49P_50I_52G_53A_54R_55F_67L_, Q9UKT9] | 0.918 | -0.107 | 1.75 | 3.37 |
| FRCPICGARFTQKGNLLRHIKL [46F_47R_49P_50I_52G_53A_54R_55F_67L_, Q9UKT9] | -0.853 | -0.665 | -0.334 | 0.377 |
| FVCPICGARFTQKGNLLRHIKL [46F_47V_49P_50I_52G_53A_54R_55F_67L_, Q9UKT9] | 0.924 | 2.47 | 0.874 | 2.71 |
| FWCPICGARFTQKGNLLRHIKL [46F_47W_49P_50I_52G_53A_54R_55F_67L_, Q9UKT9] | 2.78 | 3.66 | 1.23 | 1.15 |
| FSCPICGALFTQKGNLLRHIKL [46F_47S_49P_50I_52G_53A_54L_55F_67L_, Q9UKT9] | 0.486 | -0.0754 | 2.59 | 0.134 |
| FVCPICGALFTQKGNLLRHIKL [46F_47V_49P_50I_52G_53A_54L_55F_67L_, Q9UKT9] | -0.961 | 0.498 | 1.25 | 1.5 |
| FGCPICGARFTQKGNLLRHIKL [46F_47G_49P_50I_52G_53A_54R_55F_67L_, Q9UKT9] | 3.39 | 2.28 | 0.0226 | 1.05 |
| FYCPICGARFTQKGNLLRHIKL [46F_47Y_49P_50I_52G_53A_54R_55F_67L_, Q9UKT9] | 2.38 | 2.5 | 0.405 | -0.0683 |
| FWCNQCGRQFTQKGNLLRHIKL [46F_47W_49N_50Q_52G_53R_54Q_55F_67L_, Q9UKT9] | -1.77 | -1.3 | -1.46 | -1.87 |

| Sequence | log2 fold change of degron read counts [1] | log2 fold change of degron read counts [2] | log2 fold change of degron read counts [3] | log2 fold change of degron read counts (compound: thalidomide) |
| --- | --- | --- | --- | --- |
| FACEICGRNFTQKGNLLRHIKL [46F_47A_49E_50I_52G_53R_54N_55F_67L_, Q9UKT9] | -0.441 | -1.8 | -2.25 | -1.66 |
| FICNVCGALFTQKGNLLRHIKL [46F_47I_49N_50V_52G_53A_54L_55F_67L_, Q9UKT9] | -2.12 | -1.66 | 0.0338 | -0.727 |
| FVCDICGALFTQKGNLLRHIKL [46F_47V_49D_50I_52G_53A_54L_55F_67L_, Q9UKT9] | -1.73 | -0.858 | -0.0343 | -0.433 |
| FCCPICGRFFTQKGNLLRHIKL [46F_47C_49P_50I_52G_53R_54F_55F_67L_, Q9UKT9] | -0.555 | -0.77 | 0.987 | -0.278 |
| FGCPICGHEFTQKGNLLRHIKL [46F_47G_49P_50I_52G_53H_54E_55F_67L_, Q9UKT9] | -1.93 | -2.76 | -2.07 | -2.26 |
| FWCNQCGHTFTQKGNLLRHIKL [46F_47W_49N_50Q_52G_53H_54T_55F_67L_, Q9UKT9] | -1.74 | -2.28 | -2.22 | -1.67 |
| FYCEQCGAMFTQKGNLLRHIKL [46F_47Y_49E_50Q_52G_53A_54M_55F_67L_, Q9UKT9] | 0.643 | 1.04 | 0.255 | -1.7 |
| FTCPICGARFTQKGNLLRHIKL [46F_47T_49P_50I_52G_53A_54R_55F_67L_, Q9UKT9] | 1.24 | 2.95 | 1.72 | 3 |
| FDCPICGARFTQKGNLLRHIKL [46F_47D_49P_50I_52G_53A_54R_55F_67L_, Q9UKT9] | 3.35 | 1.87 | 1.6 | 2.76 |
| FQCPICGARFTQKGNLLRHIKL [46F_47Q_49P_50I_52G_53A_54R_55F_67L_, Q9UKT9] | -0.209 | 2.05 | 1.18 | 3.55 |
| FACPICGARFTQKGNLLRHIKL [46F_47A_49P_50I_52G_53A_54R_55F_67L_, Q9UKT9] | 3.72 | 2.53 | -0.174 | 1.31 |
| FCCPICGARFTQKGNLLRHIKL [46F_47C_49P_50I_52G_53A_54R_55F_67L_, Q9UKT9] | 2.53 | 2.75 | 1.8 | 2.55 |
| FKCPICGARFTQKGNLLRHIKL [46F_47K_49P_50I_52G_53A_54R_55F_67L_, Q9UKT9] | -2.04 | -2.6 | -2.42 | -1.57 |
| FICPICGARFTQKGNLLRHIKL [46F_47I_49P_50I_52G_53A_54R_55F_67L_, Q9UKT9] | 0.0922 | 2.32 | 1.27 | 2.63 |
| FFCPICGARFTQKGNLLRHIKL [46F_47F_49P_50I_52G_53A_54R_55F_67L_, Q9UKT9] | 3.13 | 3.35 | 1.51 | 1.26 |
| FMCPICGARFTQKGNLLRHIKL [46F_47M_49P_50I_52G_53A_54R_55F_67L_, Q9UKT9] | -0.0501 | 0.185 | 1.05 | 1.11 |
| FHCPICGARFTQKGNLLRHIKL [46F_47H_49P_50I_52G_53A_54R_55F_67L_, Q9UKT9] | 2.37 | 2.5 | 0.881 | 0.851 |
